# Measured values: PubChem BioAssay (Tox21)
# Records with an inconclusive call do not appear. Where a call stands in place of a potency, no number is given. The source made the active and inactive calls. Unless noted, calls follow the shape of the dose curve; as a rule, active = well fitted curve in the direction sought with a large enough effect in the repeat runs; inconclusive = weak or mixed curves; inactive = no such curve, though single readings can be large; an effect the other way counts as inactive or inconclusive.
# Tests used:
# [1] = qHTS RealTime-Glo MT Cell Viability Assay in HEK293 cells - 24 hour (AID 1224886); settings: RealTime-Glo luminescence; series mostly up to 76.8 µM; also: top concentration of the series differs between compounds; nearly all actives have a fitted effect of over 50% in size
# Procedure, shortened: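 Tox21 10K qHTS, HEK293, 600 cells/well, RealTime-Glo reagent co-dispensed with cells; 5 h preincubation, compound by pintool, 37 C, luminescence at 0–40 h.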
# [2] = qHTS RealTime-Glo MT Cell Viability Assay in HepG2 cells - 0 hour (AID 1224889); settings: RealTime-Glo luminescence; series mostly up to 76.8 µM; also: nearly all actives have a fitted effect of over 50% in size
# Procedure, shortened: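 Cells + NanoLuc/prosubstrate dispensed (600 cells/well) → 5 h at 37 C/5% CO2 → compounds in DMSO transferred → 40 h incubation at 37 C, luminescence read at 0, 8, 16, 24, 32, 40 h.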
# [3] = A CellTox Green Cytotoxicity Assay to monitor cytotoxicity in HepG2 cells - 8 hour (AID 1224890); settings: CellTox Green fluorescence; series mostly up to 76.8 µM; also: nearly all actives have a fitted effect of over 45% in size; also: potency is read from the fitted curve at half-maximal effect
# Procedure, shortened: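 HepG2 cells, 600/well, preincubated 5 h with CellTox Green dye, then exposed to Tox21 compounds in DMSO at 37 C for up to 40 h. Dead-cell DNA fluorescence read at the indicated time point.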
# [4] = qHTS assay to identify small molecule antagonists of the estrogen receptor alpha (ER-alpha) signaling pathway using the BG1 cell line in the presence of 0.1 nM 17-beta-estradiol - cell viability counter screen (AID 1259241); settings: VM7Luc4E2 (BG1) viability, CellTiter-Fluor protease, 22 h, 0.1 nM estradiol agonist added; series mostly up to 92.4 µM; also: nearly all actives have a fitted effect of over 40% in size
# Procedure, shortened: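 VM7Luc4E2, 4,000 cells/well, phenol red-free medium + 10% charcoal-stripped FBS; 24 hr plating; cpd + 0.1 nM E2 final, 22 hr 37C/5% CO2; CellTiter-Fluor 30 min, fluorescence.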
# [5] = qHTS assay to identify small molecule antagonists of the androgen receptor (AR) signaling pathway using the MDA cell line in the presence of 0.5 nM R1881 - cell viability counter screen (AID 1259242); settings: MDA-kb2 viability, CellTiter-Fluor protease fluorescence, 16 h; series mostly up to 92.4 µM; also: nearly all actives have a fitted effect of over 45% in size; also: potency is read from the fitted curve at half-maximal effect
# Procedure, shortened: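 MDA-kb2 cells (MMTV-luciferase, AR/GR responsive) were treated with compounds plus 0.5 nM R1881 (final) for 16 hr at 37C, 0% CO2. Viability was then read in the same wells as live-cell protease fluorescence (CellTiter-Fluor, 30 min).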
# [6] = target: Estrogen receptor (Homo sapiens) (UniProt P03372); assay: qHTS assay to identify small molecule antagonists of the estrogen receptor alpha (ER-alpha) signaling pathway using the BG1 cell line in the presence of 0.1 nM 17-beta-estradiol (AID 1259244); settings: VM7Luc4E2 (BG1) ERE-luciferase, antagonist mode, 0.1 nM E2, 22 h; series mostly up to 92.4 µM; also: nearly all actives have a fitted effect of over 50% in size
# Sequence of Estrogen receptor (Homo sapiens) (P03372 whole entry, looked up): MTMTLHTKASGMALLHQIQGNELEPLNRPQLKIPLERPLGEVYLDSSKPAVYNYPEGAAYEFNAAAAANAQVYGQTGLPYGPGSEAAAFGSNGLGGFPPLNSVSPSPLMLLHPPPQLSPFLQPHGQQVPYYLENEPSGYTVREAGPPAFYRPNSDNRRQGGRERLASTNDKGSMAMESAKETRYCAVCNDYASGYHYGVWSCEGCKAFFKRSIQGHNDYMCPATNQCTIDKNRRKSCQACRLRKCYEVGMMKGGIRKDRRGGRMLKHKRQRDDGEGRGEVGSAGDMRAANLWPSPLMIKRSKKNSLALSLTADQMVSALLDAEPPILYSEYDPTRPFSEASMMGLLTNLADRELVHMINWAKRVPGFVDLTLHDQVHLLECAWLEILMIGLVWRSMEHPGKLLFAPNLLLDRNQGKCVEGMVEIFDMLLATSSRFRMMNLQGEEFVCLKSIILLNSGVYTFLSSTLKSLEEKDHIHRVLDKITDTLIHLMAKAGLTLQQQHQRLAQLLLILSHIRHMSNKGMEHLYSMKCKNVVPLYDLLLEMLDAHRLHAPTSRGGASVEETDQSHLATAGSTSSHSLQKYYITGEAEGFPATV
# Procedure, shortened: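 VM7Luc4E2 cells (endogenous full-length ER-alpha, 4×ERE-luciferase), kept 5 days in phenol red-free, charcoal-stripped FBS medium; 4,000 cells/well. Compounds added with 0.1 nM (final) 17beta-estradiol, 22 hr at 37C; luminescence read with ONE-Glo after 30 min.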
# [7] = qHTS assay to identify small molecule HDAC inhibitors (AID 1259364); settings: HCT-116 HDAC-Glo I/II luminescence, 2 h; series mostly up to 92.4 µM; also: top concentration of the series differs between compounds; nearly all actives have a fitted effect of over 45% in size
# Procedure, shortened: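 Wild-type HCT-116 cells, plated overnight at 37 C, exposed to compounds 2 hr at 37 C; luminogenic HDAC-Glo substrate then added 30 min at room temperature. Luminescence reports relative endogenous class I/II HDAC activity.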
# [8] = qHTS assay to identify small molecule HDAC inhibitors - cell viability counter screen (AID 1259365); settings: HCT-116 viability, CellTiter-Glo ATP luminescence, 2 h; series mostly up to 92.4 µM; also: nearly all actives have a fitted effect of over 50% in size
# Procedure, shortened: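 Luminescence from CellTiter-Glo, developed 30min at room temperature, reports viability of wild-type HCT-116 cells treated 2hr with compounds at 37 C and 5% CO2 after overnight plating.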
# [9] = qHTS assay to identify small molecule agonists of the sonic hedgehog signaling (Shh) pathway - cell viability counter screen (AID 1259366); settings: NIH/3T3 Gli1-Luc viability, CellTiter-Fluor, 24 h; series mostly up to 92.4 µM; also: nearly all actives have a fitted effect of over 50% in size
# Procedure, shortened: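 Cytotoxicity counter screen run in the same wells as the Shh reporter assay. NIH/3T3 cells carrying a Gli1 response element–driven luciferase were treated with DMSO-dissolved compounds for 24hr, and live-cell protease activity was measured with CellTiter-Fluor.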
# [10] = qHTS assay to identify small molecule antagonists of the sonic hedgehog signaling (Shh) pathway - cell viability counter screen (AID 1259367); settings: NIH/3T3 Gli1-Luc viability, CellTiter-Fluor, 24 h; series mostly up to 92.4 µM; also: nearly all actives have a fitted effect of over 55% in size
# Procedure, shortened: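 Cells: 3T3 Gli1-Luc, 2,000/well, 4 hr pre-incubation. Compounds in DMSO, then conditioned medium. Incubation 24 hr, 37C, 5% CO2. CellTiter-Fluor at 23 hr, 1 hr, fluorescence.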
# [11] = qHTS assay to identify small molecule agonists of the sonic hedgehog signaling (Shh) pathway (AID 1259368; calls by dose curve;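 also: NIH/3T3-derived 3T3Gli1-Luc cells carrying a stable Gli1-driven firefly luciferase reporter; nearly all actives have a fitted effect of over 15% in size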); settings: NIH/3T3 Gli1-Luc reporter, luciferase, 24 h; series mostly up to 92.4 µM
# Procedure, shortened: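 NIH/3T3-derived 3T3Gli1-Luc cells with stably integrated Gli1-driven firefly luciferase, 2,000 cells/well, compounds added after 4 hr. Incubated 24 hr at 37C, 5% CO2; luminescence read after 30 min with luciferase reagent at room temperature.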
# [12] = qHTS assay to identify small molecule agonists of the androgen receptor (AR) signaling pathway in the presence of an antagonist - cell viability counter screen (AID 1259379); settings: MDA-kb2 viability, CellTiter-Fluor, 16 h; series mostly up to 92.4 µM; also: nearly all actives have a fitted effect of over 25% in size; also: potency is read from the fitted curve at half-maximal effect
# Procedure, shortened: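 MDA-kb2 cells (MMTV-luciferase, AR/GR), 3,000/well, 5 h attachment, then 3.0 µM nilutamide (final) and compounds at 15 concentrations. Viability by CellTiter-Fluor fluorescence after 16 h at 37 °C, 0% CO2, in the reporter wells.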
# [13] = qHTS assay to identify small molecule agonists of the estrogen receptor beta (ER-beta) signaling pathway - cell viability counter screen (AID 1259380); settings: ER-beta-bla HEK293T viability, CellTiter-Glo luminescence, 16 h; series mostly up to 92.4 µM; also: potency is read from the fitted curve at half-maximal effect; nearly all actives have a fitted effect of over 30% in size
# Procedure, shortened: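 ER-beta-UAS-bla HEK293T cells in medium with 2% charcoal-stripped FBS, pre-incubated 6 hr, then treated 16 hr at 37C. Cytotoxicity read in the same wells by CellTiter-Glo luminescence after 30 min at room temperature.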
# [14] = qHTS RealTime-Glo MT Cell Viability Assay in HEK293 cells - 8 hour (AID 1224887); settings: RealTime-Glo luminescence; series mostly up to 76.8 µM; also: nearly all actives have a fitted effect of over 50% in size; also: potency is read from the fitted curve at half-maximal effect
# Procedure, shortened: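 600 cells/well were plated with the nonlytic NanoLuc/prosubstrate reagent, pre-incubated 5 h, then given 23 nL of compound in DMSO. Incubation at 37 C for 40 h, with luminescence from viable-cell-reduced substrate read repeatedly from 0 h.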
# [15] = A CellTox Green Cytotoxicity Assay to monitor cytotoxicity in HEK293 cells - 16 hour (AID 1224888); settings: CellTox Green fluorescence; series mostly up to 76.8 µM; also: nearly all actives have a fitted effect of over 35% in size; also: potency is read from the fitted curve at half-maximal effect
# Procedure, shortened: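 HEK293 cells, 600/well, were preincubated 5 hours and then exposed to compounds at 37 C for up to 40 hours. A cell-impermeant cyanine dye staining dead-cell DNA was read by fluorescence at 0, 8, 16, 24, 32 and 40 h time points.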
# [16] = target: Estrogen receptor beta (Homo sapiens) (UniProt Q92731); assay: qHTS assay to identify small molecule agonists of the estrogen receptor beta (ER-beta) signaling pathway (AID 1259377; active = well fitted activation curve with a large enough effect in the signal ratio in the repeat runs, not every such curve was filed as active; the % refers to the signal ratio); settings: ER-beta-UAS-bla HEK293T, beta-lactamase FRET ratio, 16 h; series mostly up to 92.4 µM
# Sequence of Estrogen receptor beta (Homo sapiens) (Q92731 whole entry, looked up): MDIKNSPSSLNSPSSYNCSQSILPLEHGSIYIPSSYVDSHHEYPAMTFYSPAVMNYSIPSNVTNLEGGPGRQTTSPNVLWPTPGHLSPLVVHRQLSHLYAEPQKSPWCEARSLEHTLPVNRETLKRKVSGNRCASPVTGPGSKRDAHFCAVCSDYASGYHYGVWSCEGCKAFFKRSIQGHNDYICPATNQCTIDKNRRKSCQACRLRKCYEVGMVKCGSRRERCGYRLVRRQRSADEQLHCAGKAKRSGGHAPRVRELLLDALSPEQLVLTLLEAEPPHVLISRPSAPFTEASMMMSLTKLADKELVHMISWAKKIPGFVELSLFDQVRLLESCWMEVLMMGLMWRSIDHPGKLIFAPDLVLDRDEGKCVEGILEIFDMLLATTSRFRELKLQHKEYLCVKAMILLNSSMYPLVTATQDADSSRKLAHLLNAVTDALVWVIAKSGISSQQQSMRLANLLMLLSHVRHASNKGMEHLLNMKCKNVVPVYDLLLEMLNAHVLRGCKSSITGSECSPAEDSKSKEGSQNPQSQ
# Procedure, shortened: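 HEK293T ER-beta-UAS-bla; 2% charcoal-stripped FBS; cells pre-incubated 6 hr, compound 16 hr, 37C/5% CO2; LiveBLAzer B/G FRET substrate 2 h RT; fluorescence intensity read.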
# [17] = target: Estrogen receptor beta (Homo sapiens) (UniProt Q92731); assay: qHTS assay to identify small molecule antagonists of the estrogen receptor beta (ER-beta) signaling pathway (AID 1259378; active = well fitted inhibition curve with a large enough effect in the signal ratio in the repeat runs, not every such curve was filed as active; the % refers to the signal ratio); settings: ER-beta-UAS-bla HEK293T, beta-lactamase FRET ratio, 16 h; series mostly up to 92.4 µM
# Procedure, shortened: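 Antagonist mode: compounds added to beta-lactamase reporter HEK293T ER-beta-UAS cells stimulated with E2 (1nM final), 16 hr at 37C. LiveBLAzer B/G FRET substrate, 2 hours room temperature, fluorescence read-out.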
Structure (SMILES),Potency [1],Potency [2],Potency [3],Potency [4],Potency [5],Potency [6],Potency [7],Potency [8],Potency [9],Potency [10],Potency [11],Potency [12],Potency [13],Potency [14],Potency [15],outcome [16],Potency [17]
Clc1nc(C(Cl)(Cl)Cl)c(Cl)c(Cl)c1Cl,inactive,inactive,inactive,inactive,30.6 µM (active),inactive,inactive,inactive,inactive,inactive,inactive,21.7 µM (active),8.63 µM (active),,,,
CCCCCCCCCC[N+](C)(CCCCCCCCCC)CCC[Si](OC)(OC)OC,,,43.6 µM (active),,,inactive,,,,,inactive,,,19.5 µM (active),49 µM (active),inactive,inactive
O=C(c1ccccc1)c1ccc(Cl)cc1,,inactive,inactive,,inactive,inactive,inactive,inactive,,,inactive,inactive,,inactive,inactive,,
